Source: PubChem BioAssay (NCATS)
Inconclusive results are not listed. Where a call stands in place of a potency, no number is given. Values without a mark were called inactive. The source made the active and inactive calls. Calls follow the shape of the full dose curve.

Target: Bile acid receptor (Homo sapiens) (UniProt Q96RI1)
Test: qHTS assay for small molecule agonists of farnesoid X receptor signaling (AID 588527)
Settings: HEK293T FXR-UAS-bla, beta-lactamase ratio, 16 h; stronger effect = higher value
Summary of the method: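 Quantitative HTS used FXR-UAS-bla HEK293T cells with 16 h compound incubation at 37 C. EC50 values came from concentration-response curves normalized to chenodeoxycholic acid.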

Sequence of Bile acid receptor (Homo sapiens) (Q96RI1 whole entry, looked up): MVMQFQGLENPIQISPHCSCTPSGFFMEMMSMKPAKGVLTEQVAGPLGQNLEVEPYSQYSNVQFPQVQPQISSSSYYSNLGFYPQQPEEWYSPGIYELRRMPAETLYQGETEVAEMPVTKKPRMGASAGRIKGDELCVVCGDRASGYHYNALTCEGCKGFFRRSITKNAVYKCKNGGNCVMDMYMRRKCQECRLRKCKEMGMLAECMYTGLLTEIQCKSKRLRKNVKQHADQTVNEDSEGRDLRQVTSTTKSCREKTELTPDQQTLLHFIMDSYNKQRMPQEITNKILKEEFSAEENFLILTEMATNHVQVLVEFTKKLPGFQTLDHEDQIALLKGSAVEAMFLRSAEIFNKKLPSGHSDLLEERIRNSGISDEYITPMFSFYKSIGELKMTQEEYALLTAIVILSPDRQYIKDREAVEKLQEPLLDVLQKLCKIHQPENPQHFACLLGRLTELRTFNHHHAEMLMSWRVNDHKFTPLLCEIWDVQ

| SMILES | activation |
| --- | --- |
| OC[C@H]1O[C@@](CO)(O[C@H]2O[C@H](CO)[C@@H](O)[C@H](O)[C@H]2O)[C@@H](O)[C@@H]1O | -1.48% |
| O=CCCCC=O | -2.56% |
| CC1=CCC(C(C)(C)O)CC1 (configuration not stated) | -1.09% |

Target: Peroxisome proliferator-activated receptor delta (Homo sapiens) (UniProt Q03181)
Sequence (Q03181 whole entry, looked up): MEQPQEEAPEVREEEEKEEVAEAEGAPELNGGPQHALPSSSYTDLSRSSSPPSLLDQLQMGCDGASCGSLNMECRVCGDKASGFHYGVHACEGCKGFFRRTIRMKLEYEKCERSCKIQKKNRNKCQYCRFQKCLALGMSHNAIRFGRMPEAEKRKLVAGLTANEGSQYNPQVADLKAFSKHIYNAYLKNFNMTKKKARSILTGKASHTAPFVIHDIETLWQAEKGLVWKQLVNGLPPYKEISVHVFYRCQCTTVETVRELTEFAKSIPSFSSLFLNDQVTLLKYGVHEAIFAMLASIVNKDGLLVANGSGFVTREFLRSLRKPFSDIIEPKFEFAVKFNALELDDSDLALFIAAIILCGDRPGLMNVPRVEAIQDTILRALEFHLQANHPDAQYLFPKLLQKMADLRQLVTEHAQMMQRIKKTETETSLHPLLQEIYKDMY
Test: qHTS assay for small molecule agonists of peroxisome proliferator-activated receptor delta signaling (AID 588534)
Settings: HEK293T PPARdelta-UAS-bla, beta-lactamase ratio, 18 h; series mostly up to 76.7 µM
Summary of the method: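 Agonist-mode qHTS; reporter cells, 5 hrs 37 C pre-incubation; compound titration, 18 hrs 37 C; CCF4 dye, 2 hrs RT; fluorescence read. EC50/efficacy via Hill fit.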

| SMILES | outcome |
| --- | --- |
| OC[C@H]1O[C@@](CO)(O[C@H]2O[C@H](CO)[C@@H](O)[C@H](O)[C@H]2O)[C@@H](O)[C@@H]1O | inactive |
| CC1=CCC(C(C)(C)O)CC1 (configuration not stated) | inactive |
| CN(C)Cc1ccccc1 | inactive |
| CC1(C)C(C=C(Cl)Cl)C1C(=O)OCc1cccc(Oc2ccccc2)c1 (configuration not stated) | inactive |

Tested on: not listed separately
Test: Primary qHTS for inhibitors of SARS-S pseudo-typed particle cell entry (AID 1479145); also: nearly all actives have a fitted effect of over 45% in size; also: potency is read from the fitted curve at half-maximal effect
Settings: SARS-S pseudotyped particle cell entry, luciferase reporter; series mostly up to 57.1 µM

| SMILES | Potency | outcome | activity change, negative = inhibition |
| --- | --- | --- | --- |
| C[C@@H]1C[C@H]2[C@@H]3C[C@H](F)C4=CC(=O)C=C[C@]4(C)[C@@]3(F)[C@@H](O)C[C@]2(C)[C@@]1(O)C(=O)COC(=O)C(C)(C)C | inactive |  |  |
| O=C(NNCS(=O)(=O)O)c1ccncc1 | inactive |  |  |
| N[C@@H]1CCCCN(c2c(F)cc3c(=O)c(C(=O)O)cn(C4CC4)c3c2Cl)C1 | inactive |  |  |
| C#C[C@]1(O)CC[C@@H]2[C@@H]3CCC4=CCCC[C@@H]4[C@H]3C(=C)C[C@@]21CC | inactive |  |  |
| O=C(OCc1ccccc1)c1cccnc1 | inactive |  |  |
| CCC(CC)[C@H](NC(C)=O)[C@@H]1[C@H](O)[C@@H](C(=O)O)C[C@H]1N=C(N)N |  | inactive [at 0.573 µM] |  |
| NCCNc1ccc(NCCN)c2c1C(=O)c1ccncc1C2=O | 11.2 µM (active) |  |  |
| Nc1c(Br)cc(Br)cc1CNC1CCC(O)CC1 (configuration not stated) | inactive |  |  |
| Cc1cccc(C)c1NC(=O)C1CCCCN1C (configuration not stated) | inactive |  |  |
| CCCCCCCCCCCCCCCCCC(=O)[O][Al] |  |  | -36% [at 5.34 µM] |
| CS(=O)(=O)c1ccc([C@@H](O)[C@@H](COC(=O)CN)NC(=O)C(Cl)Cl)cc1 | inactive |  |  |
| CC(C)CCCC(C)NC(C)C (configuration not stated) | inactive |  |  |
| C=C1/C(=C/C=C2\CCC[C@]3(C)[C@@H]([C@H](C)CCCC(C)(C)O)CC[C@@H]23)C[C@@H](O)[C@@H](OCCCO)[C@@H]1O | inactive |  |  |
| OC[C@H]1O[C@@](CO)(O[C@H]2O[C@H](CO)[C@@H](O)[C@H](O)[C@H]2O)[C@@H](O)[C@@H]1O | inactive |  |  |
| CCCCCCCCCCCCCCCCCC(=O)OCC(C)O (configuration not stated) | inactive |  |  |
| OB1OCc2cc(F)ccc21 | inactive |  |  |
| CC1(C)C2CCC1(C)C(O)C2 (configuration not stated) | inactive |  |  |
| CCCCCCCCCCCC[n+]1ccc2ccccc2c1 | 2.82 µM (active) |  |  |
| NCCCC[C@H](N)C(=O)O |  | inactive [at 0.573 µM] |  |
| O=CCCCC=O | inactive |  |  |

| SMILES | Potency | outcome | activity change, negative = inhibition |
| --- | --- | --- | --- |
| CN(C)c1ccc(C(=C2C=CC(=[N+](C)C)C=C2)c2c(O)c(S(=O)(=O)[O-])cc3cc(S(=O)(=O)O)ccc23)cc1 | inactive |  |  |
| CC[C@H]1CN2CCc3cc(OC)c(OC)cc3C2C[C@@H]1CC1NCCc2cc(OC)c(OC)cc21 (some centres not stated) | 5.62 µM (active) |  |  |
| CC1=CCC(C(C)(C)O)CC1 (configuration not stated) | inactive |  |  |
| CCC(C(=O)O)[C@H]1CC[C@H](C)[C@H]([C@@H](C)[C@H](O)[C@H](C)C(=O)[C@H](CC)[C@H]2OC3(C=C[C@@H](O)[C@]4(CC[C@@](C)([C@H]5CC[C@](O)(CC)[C@H](C)O5)O4)O3)[C@H](C)C[C@@H]2C)O1 (some centres not stated) | 3.98 µM (active) |  |  |
| O=C(/C=C/c1cccc(S(=O)(=O)Nc2ccccc2)c1)NO | 10 µM (active) |  |  |
| COC1(O[C@H]2CC[C@H]3[C@@H]4CC[C@H]5C[C@@H]6S[C@@H]6C[C@]5(C)[C@H]4CC[C@]23C)CCCC1 | inactive |  |  |
| CC(=O)OCC(=O)[C@@]1(O)CC[C@H]2[C@@H]3C[C@H](C)C4=CC(=O)C=C[C@]4(C)[C@H]3[C@@H](O)C[C@@]21C | inactive |  |  |
| CN(C)Cc1ccccc1 | inactive |  |  |
| NC(=O)c1nc(F)c[nH]c1=O | inactive |  |  |
| CCCCCC/C=C\CCCCCCCC(=O)O | inactive |  |  |
| CC1(C)C(C=C(Cl)Cl)C1C(=O)OCc1cccc(Oc2ccccc2)c1 (configuration not stated) | inactive |  |  |
| CNC(C)CC1CCCC1 (configuration not stated) | inactive |  |  |
| CC(C)=C/C(C)=N\Nc1nncc2ccccc12 | inactive |  |  |
| Cc1cccc(O)c1 | inactive |  |  |
| O=c1c2c(c1=O)N(CCP(=O)(O)O)CCCN2 | inactive |  |  |
| CC=CC1C(C(=O)OCc2c(F)c(F)c(COC)c(F)c2F)C1(C)C (configuration not stated) | inactive |  |  |
| O=C(O)CC(O)CC(O)/C=C/c1c(C2CC2)nc2ccccc2c1-c1ccc(F)cc1 (configuration not stated) | inactive |  |  |
| C/C=C(/C)C(=O)O[C@H]1C(C)=CC23C(=O)C(C=C(CO)[C@@H](O)[C@]12O)[C@H]1[C@@H](C[C@H]3C)C1(C)C (some centres not stated) | inactive |  |  |
| CN1CCN(CCCN2c3ccccc3Sc3ccccc32)CC1 | 28.2 µM (active) |  |  |
| CCC(C(=O)NC(N)=O)c1ccccc1 (configuration not stated) | inactive |  |  |

Tested on: not listed separately
Test: Primary qHTS for Huh7 cytotoxicity: counterscreen for inhibitors of MERS-S pseudotyped particle cell entry (AID 1479147); also: potency is read from the fitted curve at half-maximal effect
Settings: cell viability read-out; series mostly up to 57.1 µM

| SMILES | Potency | outcome | activity change, negative = cytotoxicity |
| --- | --- | --- | --- |
| C[C@@H]1C[C@H]2[C@@H]3C[C@H](F)C4=CC(=O)C=C[C@]4(C)[C@@]3(F)[C@@H](O)C[C@]2(C)[C@@]1(O)C(=O)COC(=O)C(C)(C)C | inactive |  |  |
| O=C(NNCS(=O)(=O)O)c1ccncc1 | inactive |  |  |
| N[C@@H]1CCCCN(c2c(F)cc3c(=O)c(C(=O)O)cn(C4CC4)c3c2Cl)C1 | inactive |  |  |
| C#C[C@]1(O)CC[C@@H]2[C@@H]3CCC4=CCCC[C@@H]4[C@H]3C(=C)C[C@@]21CC | inactive |  |  |
| O=C(OCc1ccccc1)c1cccnc1 | inactive |  |  |
| CCC(CC)[C@H](NC(C)=O)[C@@H]1[C@H](O)[C@@H](C(=O)O)C[C@H]1N=C(N)N |  | inactive [at 0.573 µM] |  |
| NCCNc1ccc(NCCN)c2c1C(=O)c1ccncc1C2=O | inactive |  |  |
| Nc1c(Br)cc(Br)cc1CNC1CCC(O)CC1 (configuration not stated) | inactive |  |  |
| Cc1cccc(C)c1NC(=O)C1CCCCN1C (configuration not stated) | inactive |  |  |
| CCCCCCCCCCCCCCCCCC(=O)[O][Al] |  |  | -3.61% [at 5.34 µM] |
| CS(=O)(=O)c1ccc([C@@H](O)[C@@H](COC(=O)CN)NC(=O)C(Cl)Cl)cc1 | inactive |  |  |
| CC(C)CCCC(C)NC(C)C (configuration not stated) | inactive |  |  |
| C=C1/C(=C/C=C2\CCC[C@]3(C)[C@@H]([C@H](C)CCCC(C)(C)O)CC[C@@H]23)C[C@@H](O)[C@@H](OCCCO)[C@@H]1O | inactive |  |  |
| OC[C@H]1O[C@@](CO)(O[C@H]2O[C@H](CO)[C@@H](O)[C@H](O)[C@H]2O)[C@@H](O)[C@@H]1O | inactive |  |  |
| CCCCCCCCCCCCCCCCCC(=O)OCC(C)O (configuration not stated) | inactive |  |  |
| OB1OCc2cc(F)ccc21 | inactive |  |  |
| CC1(C)C2CCC1(C)C(O)C2 (configuration not stated) | inactive |  |  |
| CCCCCCCCCCCC[n+]1ccc2ccccc2c1 | inactive |  |  |
| NCCCC[C@H](N)C(=O)O |  | inactive [at 0.573 µM] |  |
| O=CCCCC=O | inactive |  |  |

| SMILES | Potency | outcome | activity change, negative = cytotoxicity |
| --- | --- | --- | --- |
| CN(C)c1ccc(C(=C2C=CC(=[N+](C)C)C=C2)c2c(O)c(S(=O)(=O)[O-])cc3cc(S(=O)(=O)O)ccc23)cc1 | inactive |  |  |
| CC[C@H]1CN2CCc3cc(OC)c(OC)cc3C2C[C@@H]1CC1NCCc2cc(OC)c(OC)cc21 (some centres not stated) | 17.8 µM (active) |  |  |
| CC1=CCC(C(C)(C)O)CC1 (configuration not stated) | inactive |  |  |
| CCC(C(=O)O)[C@H]1CC[C@H](C)[C@H]([C@@H](C)[C@H](O)[C@H](C)C(=O)[C@H](CC)[C@H]2OC3(C=C[C@@H](O)[C@]4(CC[C@@](C)([C@H]5CC[C@](O)(CC)[C@H](C)O5)O4)O3)[C@H](C)C[C@@H]2C)O1 (some centres not stated) | 7.94 µM (active) |  |  |
| O=C(/C=C/c1cccc(S(=O)(=O)Nc2ccccc2)c1)NO | inactive |  |  |
| COC1(O[C@H]2CC[C@H]3[C@@H]4CC[C@H]5C[C@@H]6S[C@@H]6C[C@]5(C)[C@H]4CC[C@]23C)CCCC1 | inactive |  |  |
| CC(=O)OCC(=O)[C@@]1(O)CC[C@H]2[C@@H]3C[C@H](C)C4=CC(=O)C=C[C@]4(C)[C@H]3[C@@H](O)C[C@@]21C | inactive |  |  |
| CN(C)Cc1ccccc1 | inactive |  |  |
| NC(=O)c1nc(F)c[nH]c1=O | inactive |  |  |
| CCCCCC/C=C\CCCCCCCC(=O)O | inactive |  |  |
| CC1(C)C(C=C(Cl)Cl)C1C(=O)OCc1cccc(Oc2ccccc2)c1 (configuration not stated) | inactive |  |  |
| CNC(C)CC1CCCC1 (configuration not stated) | inactive |  |  |
| CC(C)=C/C(C)=N\Nc1nncc2ccccc12 | inactive |  |  |
| Cc1cccc(O)c1 | inactive |  |  |
| O=c1c2c(c1=O)N(CCP(=O)(O)O)CCCN2 | inactive |  |  |
| CC=CC1C(C(=O)OCc2c(F)c(F)c(COC)c(F)c2F)C1(C)C (configuration not stated) | inactive |  |  |
| O=C(O)CC(O)CC(O)/C=C/c1c(C2CC2)nc2ccccc2c1-c1ccc(F)cc1 (configuration not stated) | inactive |  |  |
| C/C=C(/C)C(=O)O[C@H]1C(C)=CC23C(=O)C(C=C(CO)[C@@H](O)[C@]12O)[C@H]1[C@@H](C[C@H]3C)C1(C)C (some centres not stated) | inactive |  |  |
| CN1CCN(CCCN2c3ccccc3Sc3ccccc32)CC1 | 31.6 µM (active) |  |  |
| CCC(C(=O)NC(N)=O)c1ccccc1 (configuration not stated) | inactive |  |  |
